Data taken from PubChem BioAssay (EPA / NIEHS).
Records with an inconclusive call do not appear. Activity calls are given as the source filed them. How the source made its calls: active means hit-call score of the fitted dose curve at least 0.9, where 1 is the maximum; inconclusive means response in the unintended direction; inactive means score below 0.9.

Key:
[1] = TOX21_p53_BLA_p2_viability: Viability Assessment in the Tox21 HCT-116 p53 Agonism Beta-lactamase Assay, Phase 2 (AID 2283591);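 further: compound exposure lasted 16 h at 37 °C; actives lower the ATP signal meaning cytotoxicity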
In short: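 Cytotoxicity readout: CellTiter-Glo ATP luminescence, 30 min at room temperature, after the beta-lactamase read. Cells were HCT116 exposed 16 h at 37C to compounds pin-transferred at 217-fold dilution from DMSO stocks.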

[2] = target: Cellular tumor antigen p53 (Homo sapiens) (UniProt P04637); assay: TOX21_p53_BLA_p2_ratio: Tox21 HCT-116 p53 Agonism Beta-lactamase Assay, Ratio, Phase 2 (AID 2283592)
In short: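 Read-out is the blue/green (460/530 nm, 405 nm excitation) ratio after 2 h CCF4-AM loading, fitted as gain versus DMSO. Compounds, pinned at 217-fold dilution from DMSO stocks, stayed 16 h on HCT-116 beta-lactamase reporter cells seeded 5 h earlier.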

[3] = TOX21_p53_BLA_p3_viability: Viability Assessment in the Tox21 HCT-116 p53 Agonism Beta-lactamase Assay, Phase 3 (AID 2283593);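 further: cells exposed to compound for 16 h before reading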
In short: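 Cellular ATP was quantified by CellTiter-Glo luminescence, read after 30 min at room temperature. Beforehand, HCT116 cells (4000/well) received compound 5 h post-seeding, 217-fold diluted from DMSO, then incubated 16 h at 37C.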

[4] = target: Cellular tumor antigen p53 (Homo sapiens) (UniProt P04637); assay: TOX21_p53_BLA_p3_ratio: Tox21 HCT-116 p53 Agonism Beta-lactamase Assay, Ratio, Phase 3 (AID 2283596)
In short: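 Cells were seeded at 4000/well, rested 5 h at 37C, then dosed with DMSO compound solutions (217-fold dilution) for 16 h. CCF4-AM substrate was loaded for 2 h at room temperature, and the 460/530 nm emission ratio was fitted for gain of signal versus DMSO.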

[5] = TOX21_p53_BLA_p4_viability: Viability Assessment in the Tox21 HCT-116 p53 Agonism Beta-lactamase Assay, Phase 4 (AID 2283597);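 further: hits lower the luminescence signal meaning cytotoxicity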
In short: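 Cytotoxicity as reduced cellular ATP (CellTiter-Glo luminescence, 30 min room temperature), measured in the same wells following the CCF4 FRET p53 reading. Human HCT-116 cells received compounds in DMSO (217-fold dilution) for 16 h.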

[6] = TOX21_p53_BLA_p5_viability: Viability Assessment in the Tox21 HCT-116 p53 Agonism Beta-lactamase Assay, Phase 5 (AID 2283600)
In short: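 Viability came from CellTiter-Glo ATP luminescence, read after 30 min at room temperature. Before this, HCT-116 p53-bla cells (4000/well) had 16 hours of compound exposure at 37C, with DMSO stocks diluted 217-fold on transfer.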

[7] = target: Cellular tumor antigen p53 (Homo sapiens) (UniProt P04637); assay: TOX21_p53_BLA_p4_ratio: Tox21 HCT-116 p53 Agonism Beta-lactamase Assay, Ratio, Phase 4 (AID 2283601)
In short: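 Signal is the blue/green (460nm/530nm) ratio of cleaved versus uncleaved CCF4-AM substrate, read after 2 h substrate loading. Cells were HCT116 carrying the p53-responsive beta-lactamase reporter, dosed 16 h at 37C, 5% CO2; CellTiter-Glo measured in parallel.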

[8] = Tanguay_ZF_120hpf_MORT_legacy: (Legacy) Oregon State University Tanguay Lab 120 Hour Post-fertilization zebrafish Assay for Mortality (AID 2283633)
In short: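 Static waterborne exposure from 6 to 120 hpf at 28C of single dechorionated wild-type (5D) embryos per well, 0.64% DMSO final. Death recorded present/absent by brightfield at 24 and 120 hpf.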

[9] = Tanguay_ZF_120hpf_AXIS_legacy: (Legacy) Oregon State University Tanguay Lab 120 Hour Post-fertilization zebrafish Assay for Body Axis Malformation (AID 2283635)
In short: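 Binary scoring of axis defects at 120 hpf under brightfield, fitted positive versus DMSO. Tropical 5D embryos, chorion removed by pronase at 4 hpf, were singly exposed in sealed, dark plates at 28C from 6 hpf; DMSO 0.64% final.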

[10] = Tanguay_ZF_120hpf_JAW_legacy: (Legacy) Oregon State University Tanguay Lab 120 Hour Post-fertilization zebrafish Assay for Jaw Malformation (AID 2283638)
In short: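 Binary jaw-malformation call at 120 hpf by brightfield microscopy. Embryos (Tropical 5D strain, chorion removed at 4 hpf) were dosed statically at 6 hpf, one per well, at 28C with 0.64% DMSO. Embryos that died were not scored.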

[11] = Tanguay_ZF_120hpf_PE_legacy: (Legacy) Oregon State University Tanguay Lab 120 Hour Post-fertilization zebrafish Assay for Pericardial Edema (AID 2283640)
In short: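 Scoring was binary, by brightfield microscopy at 120 hpf, and skipped where mortality occurred. Wild-type embryos were kept under sealed, foil-covered static exposure at 28C in 0.64% (vol/vol) DMSO.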

[12] = Tanguay_ZF_120hpf_SOMI_legacy: (Legacy) Oregon State University Tanguay Lab 120 Hour Post-fertilization zebrafish Assay for Somite Malformation (AID 2283647)
In short: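 Binary somite-defect scoring at 120 hpf, omitted for embryos that died, in wild-type (Tropical 5D) zebrafish with chorion removed by pronase at 4 hpf; static exposure began 6 hpf, single embryos per well, 28C, 0.64% DMSO; fitted positive versus DMSO.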

[13] = Tanguay_ZF_120hpf_PFIN_legacy: (Legacy) Oregon State University Tanguay Lab 120 Hour Post-fertilization zebrafish Assay for Pectoral Fin Malformation (AID 2283648);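 further: each larva judged yes or no for fin defect by brightfield with dead larvae skipped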
In short: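 Pectoral fin malformation was recorded as a binary endpoint at 120 hpf in wild-type Tropical 5D larvae, which had been dechorionated and exposed statically from 6 hpf at 28C in 0.64% DMSO. Dead embryos were excluded.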

[14] = Tanguay_ZF_120hpf_CFIN_legacy: (Legacy) Oregon State University Tanguay Lab 120 Hour Post-fertilization zebrafish Assay for Caudal Fin Malformation (AID 2283649)
In short: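 Binary brightfield scoring of caudal fin defects at 120 hpf after static, light-shielded exposure at 28C from 6 hpf. Tropical 5D embryos, chorion removed with pronase at 4 hpf, final DMSO 0.64%.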

[15] = target: Cellular tumor antigen p53 (Homo sapiens) (UniProt P04637); assay: TOX21_p53_BLA_p5_ratio: Tox21 HCT-116 p53 Agonism Beta-lactamase Assay, Ratio, Phase 5 (AID 2283599)
In short: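 Beta-lactamase reporter ratio (blue 460 nm over green 530 nm, 405 nm excitation) after 2 h CCF4-AM loading, in HCT-116 cells exposed 16 h at 37 C to compounds pinned at 217-fold dilution. Increases relative to DMSO baseline scored.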

[16] = Tanguay_ZF_120hpf_YSE_legacy: (Legacy) Oregon State University Tanguay Lab 120 Hour Post-fertilization zebrafish Assay for Yolk Sac Edema (AID 2283634)
In short: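 Presence or absence of yolk sac edema was recorded at 120 hpf in surviving larvae. These were wild-type Tropical 5D embryos, chorion removed at 4 hpf, held in static exposure at 28C from 6 hpf with 0.64% DMSO vehicle.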

[17] = Tanguay_ZF_120hpf_EYE_legacy: (Legacy) Oregon State University Tanguay Lab 120 Hour Post-fertilization zebrafish Assay for Eye Malformation (AID 2283636);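 further: binary presence or absence of eye malformation scored by brightfield in 120 hpf larvae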
In short: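 Binary brightfield scoring of eye defects at 120 hpf after static exposure from 6 hpf of single pronase-dechorionated wild-type embryos (28C, 0.64% DMSO). Non-mortality endpoints omitted where embryos died; fit vs DMSO.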

[18] = Tanguay_ZF_120hpf_SNOU_legacy: (Legacy) Oregon State University Tanguay Lab 120 Hour Post-fertilization zebrafish Assay for Snout Malformation (AID 2283637)
In short: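 Binary snout-malformation call at 120 hpf in wild-type 5D embryos, chorion removed by pronase, under static exposure from 6 hpf at 28C (0.64% DMSO). Embryos dying by 24 or 120 hpf excluded.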

[19] = Tanguay_ZF_120hpf_OTIC_legacy: (Legacy) Oregon State University Tanguay Lab 120 Hour Post-fertilization zebrafish Assay for Otic Vesicle Malformation (AID 2283639)
In short: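 Binary scoring of otic vesicle defects at 120 hpf in zebrafish (Tropical 5D) held under static exposure at 28C, sealed and shaded, with final DMSO 0.64%. Embryos dying by 24 or 120 hpf excluded; fitted positively against DMSO.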

[20] = Tanguay_ZF_120hpf_BRAI_legacy: (Legacy) Oregon State University Tanguay Lab 120 Hour Post-fertilization zebrafish Assay for Brain Malformation (AID 2283641)
In short: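 Binary brightfield scoring of brain malformation at 120 hpf in Tropical 5D larvae held under static exposure at 28C (0.64% v/v DMSO), non-mortality endpoints skipped if dead. Positive control: 5uM trimethyltin chloride; fit versus DMSO.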

Measured: outcome

Sequence of Cellular tumor antigen p53 (Homo sapiens) (P04637 whole entry, looked up): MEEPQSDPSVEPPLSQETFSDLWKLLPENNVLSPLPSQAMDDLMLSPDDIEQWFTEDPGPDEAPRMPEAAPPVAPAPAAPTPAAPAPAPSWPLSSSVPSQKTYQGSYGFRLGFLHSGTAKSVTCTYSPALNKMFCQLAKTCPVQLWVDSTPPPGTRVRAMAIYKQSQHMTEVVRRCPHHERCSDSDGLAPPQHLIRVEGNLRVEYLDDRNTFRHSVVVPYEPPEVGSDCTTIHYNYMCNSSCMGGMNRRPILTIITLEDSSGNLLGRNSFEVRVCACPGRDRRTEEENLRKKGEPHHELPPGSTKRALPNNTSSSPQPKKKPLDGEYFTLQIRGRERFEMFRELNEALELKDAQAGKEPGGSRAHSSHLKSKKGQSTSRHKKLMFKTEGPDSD

ClCCOCCCl
not listed: [15] | [16] | [17] | [18] | [19] | [20]
inactive: all other assays above

CC(C)(C)OOC(C)(C)CCC(C)(C)OOC(C)(C)C
not listed: [4] | [5] | [8] | [9] | [12] | [18] | [19] | [20]
inactive: all other assays above

Cc1ccc([N+](=O)[O-])cc1
not listed: [3] | [8] | [9] | [20]
inactive: all other assays above

c1ccc2c(c1)-c1cccc3cccc-2c13
not listed: [6] | [10] | [11] | [12] | [17] | [18] | [19] | [20]
inactive: all other assays above

Clc1ccc(Cl)c(Cl)c1
not listed: [5] | [8] | [18] | [19]
inactive: all other assays above

C=CCc1ccc2c(c1)OCO2
not listed: [8] | [19]
inactive: all other assays above

CC(C)(C)C(O)(CCc1ccc(Cl)cc1)Cn1cncn1 (configuration not stated)
not listed: [8] | [10] | [13] | [18] | [20]
inactive: all other assays above

CC(O)CCO (configuration not stated)
not listed: [18]
inactive: all other assays above
